# Assay results published in PubChem BioAssay AID1159580 (chemical genetic matrix, 2015).
# Several values for one entry are separate records, joined by “and”; a condition that tells them apart may be missing. Identical values can stand only once. The whole screen tested about 5,500 compounds, of which about 2,000 (36%) were called active. About 18% were inconclusive and are not listed. No stated cut-off is given here; in the data, active means normalized growth mostly below about 0.91 (no sharp cut-off); inconclusive means no clear call, values can overlap the other calls; inactive means mostly above about 0.92. Some of the results follow. Some structures have more than one record in an assay (separate samples or runs), and their calls can disagree.
# Test: chemical genetic growth profiling, strain panel (AID 1159580);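 further: tested at 20 µM; growth read once vehicle control cultures reached saturation at 30 °C; 1 = growth at the plate median or of vehicle wells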
# Conditions: S. cerevisiae deletion strains, growth OD
structure (smiles),measurement,setting,value
CN1C2CCC1CC(OC(c1ccccc1)c1ccccc1)C2 (stereo not given),normalized growth,"locus YAL013W, strain DEP1, stronger effect = lower value",0.825 (active) and 1.01 (inactive)
same,normalized growth,"locus YAL021C, strain ccr4, stronger effect = lower value",0.963 (inactive)
same,normalized growth,"locus YAL026C, strain drs2, stronger effect = lower value",0.975 (inactive)
same,normalized growth,"locus YAL030W, strain snc1, stronger effect = lower value",0.985 (inactive)
same,normalized growth,"locus YAL040C, strain CLN3, stronger effect = lower value",0.98 (inactive)
same,normalized growth,"locus YBL061C, strain skt5, stronger effect = lower value",0.989 (inactive)
same,normalized growth,"locus YBR009C, strain hhf1, stronger effect = lower value",0.968 (inactive)
same,normalized growth,"locus YBR021W, strain FUR4, stronger effect = lower value",1.02 (inactive)
same,normalized growth,"locus YBR023C, strain chs3, stronger effect = lower value",0.994 (inactive)
same,normalized growth,"locus YBR171W, strain sec66, stronger effect = lower value",0.977 (inactive)
same,normalized growth,"locus YBR229C, strain ROT2, stronger effect = lower value",0.989 (inactive)
same,normalized growth,"locus YBR231C, strain swc5, stronger effect = lower value",0.998 (inactive)
same,normalized growth,"locus YBR279W, strain paf1, stronger effect = lower value",0.967 (inactive)
same,normalized growth,"locus YCL011C, strain gbp2, stronger effect = lower value",0.982 (inactive)
same,normalized growth,"locus YCL016C, strain dcc1, stronger effect = lower value",0.969 (inactive)
same,normalized growth,"locus YCL029C, strain bik1, stronger effect = lower value",0.98 (inactive)
same,normalized growth,"locus YCL069W, strain vba3, stronger effect = lower value",0.989 (inactive)
same,normalized growth,"locus YCR088W, strain abp1, stronger effect = lower value",0.998 (inactive)
same,normalized growth,"locus YDL005C, strain med2, stronger effect = lower value",0.977 (inactive)
same,normalized growth,"locus YDL035C, strain GPR1, stronger effect = lower value",0.894 (inactive)
same,normalized growth,"locus YDL040C, strain nat1, stronger effect = lower value",0.992 (inactive)
same,normalized growth,"locus YDL074C, strain BRE1, stronger effect = lower value",0.665 (active)
same,normalized growth,"locus YDL101C, strain DUN1, stronger effect = lower value",0.914 (inactive)
same,normalized growth,"locus YDL134C, strain PPH21, stronger effect = lower value",0.924 (inactive)
same,normalized growth,"locus YDL185W, strain tfp1, stronger effect = lower value",0.969 (inactive)
same,normalized growth,"locus YDL192W, strain arf1, stronger effect = lower value",0.986 (inactive)
same,normalized growth,"locus YDR001C, strain nth1, stronger effect = lower value",0.989 (inactive)
same,normalized growth,"locus YDR069C, strain doa4, stronger effect = lower value",0.981 (inactive)
same,normalized growth,"locus YDR101C, strain arx1, stronger effect = lower value",1 (inactive)
same,normalized growth,"locus YDR137W, strain rgp1, stronger effect = lower value",1.01 (inactive)
same,normalized growth,"locus YDR150W, strain NUM1, stronger effect = lower value",1.01 (inactive)
same,normalized growth,"locus YDR159W, strain sac3, stronger effect = lower value",0.976 (inactive)
same,normalized growth,"locus YDR162C, strain NBP2, stronger effect = lower value",0.778 (active)
same,normalized growth,"locus YDR195W, strain ref2",0.975 (inactive)
same,normalized growth,"locus YDR297W, strain sur2, stronger effect = lower value",0.981 (inactive)
same,normalized growth,"locus YDR318W, strain mcm21, stronger effect = lower value",0.982 (inactive)
same,normalized growth,"locus YDR334W, strain swr1, stronger effect = lower value",0.999 (inactive)
same,normalized growth,"locus YDR335W, strain msn5, stronger effect = lower value",0.986 (inactive)
same,normalized growth,"locus YDR363W, strain ESC2, stronger effect = lower value",1 (inactive)
same,normalized growth,"locus YDR388W, stronger effect = lower value",0.972 (inactive)
same,normalized growth,"locus YDR392W, strain spt3, stronger effect = lower value",0.87 (inactive)
same,normalized growth,"locus YDR502C, strain sam2, stronger effect = lower value",0.964 (inactive)
same,normalized growth,"locus YEL003W, strain gim4, stronger effect = lower value",0.983 (inactive)
same,normalized growth,"locus YEL037C, strain rad23, stronger effect = lower value",0.977 (inactive)
same,normalized growth,"locus YEL061C, strain CIN8 (second series), stronger effect = lower value",0.988 (inactive)
same,normalized growth,"locus YEL061C, strain CIN8, stronger effect = lower value",0.983 (inactive)
same,normalized growth,"locus YER002W, strain NOP16, stronger effect = lower value",0.989 (inactive)
same,normalized growth,"locus YER015W, strain faa2, stronger effect = lower value",0.99 (inactive)
same,normalized growth,"locus YER016W, strain bim1, stronger effect = lower value",0.949 (inactive)
same,normalized growth,"locus YER110C, stronger effect = lower value",0.974 (inactive)
same,normalized growth,"locus YER111C, strain swi4, stronger effect = lower value",1 (inactive)
same,normalized growth,"locus YER155C, strain BEM2 (second series), stronger effect = lower value",0.985 (inactive)
same,normalized growth,"locus YER155C, strain BEM2, stronger effect = lower value",0.805 (active)
same,normalized growth,"locus YER167W, strain BCK2, stronger effect = lower value",0.939 (inactive)
same,normalized growth,"locus YFR010W, strain ubp6, stronger effect = lower value",0.973 (inactive)
same,normalized growth,"locus YGL078C, strain dbp3, stronger effect = lower value",0.98 (inactive)
same,normalized growth,"locus YGL086W, strain mad1, stronger effect = lower value",0.951 (inactive)
same,normalized growth,"locus YGL167C, strain pmr1, stronger effect = lower value",0.996 (inactive)
same,normalized growth,"locus YGL173C, strain kem1, stronger effect = lower value",0.982 (inactive)
same,normalized growth,"locus YGL227W, strain vid30, stronger effect = lower value",1 (inactive)
same,normalized growth,"locus YGL240W, strain doc1, stronger effect = lower value",1.02 (inactive)
same,normalized growth,"locus YGL248W, strain PDE1, stronger effect = lower value",0.842 (active)
same,normalized growth,"locus YGL253W, strain hxk2, stronger effect = lower value",0.999 (inactive)
same,normalized growth,"locus YGR078C, strain PAC10, stronger effect = lower value",0.802 (active) and 1.01 (inactive)
same,normalized growth,"locus YGR135W, strain pre9, stronger effect = lower value",0.936 (inactive)
same,normalized growth,"locus YGR252W, strain gcn5, stronger effect = lower value",0.895 (inactive)
same,normalized growth,"locus YHR013C, strain ard1, stronger effect = lower value",0.924 (inactive)
same,normalized growth,"locus YHR027C, strain rpn1, stronger effect = lower value",0.985 (inactive)
same,normalized growth,"locus YHR030C, strain SLT2, stronger effect = lower value",0.839 (active)
same,normalized growth,"locus YHR079C, strain IRE1 (second series), stronger effect = lower value",0.977 (inactive)
same,normalized growth,"locus YHR094C, strain hxt1, stronger effect = lower value",0.977 (inactive)
same,normalized growth,"locus YHR129C, strain ARP1, stronger effect = lower value",0.87 (active)
same,normalized growth,"locus YHR142W, strain chs7, stronger effect = lower value",0.968 (inactive)
same,normalized growth,"locus YHR200W, strain rpn10, stronger effect = lower value",0.981 (inactive)
same,normalized growth,"locus YIL066C, strain RNR3, stronger effect = lower value",0.952 (inactive)
same,normalized growth,"locus YIL073C, strain SPO22, stronger effect = lower value",0.804 (inactive)
same,normalized growth,"locus YIL125W, strain kgd1, stronger effect = lower value",0.982 (inactive)
same,normalized growth,"locus YIR030C, strain dcg1, stronger effect = lower value",0.986 (inactive)
same,normalized growth,"locus YJL092W, strain hpr5, stronger effect = lower value",0.99 (inactive)
same,normalized growth,"locus YJL095W, strain BCK1 (second series), stronger effect = lower value",0.987 (inactive)
same,normalized growth,"locus YJL095W, strain BCK1, stronger effect = lower value",0.723 (active)
same,normalized growth,"locus YJL115W, strain asf1, stronger effect = lower value",0.98 (inactive)
same,normalized growth,"locus YJL129C, strain trk1, stronger effect = lower value",0.975 (inactive)
same,normalized growth,"locus YJL134W, strain LCB3, stronger effect = lower value",0.997 (inactive)
same,normalized growth,"locus YJL154C, strain vps35, stronger effect = lower value",0.975 (inactive)
same,normalized growth,"locus YJL164C, strain tpk1, stronger effect = lower value",0.979 (inactive)
same,normalized growth,"locus YJL166W, strain qcr8, stronger effect = lower value",1.01 (inactive)
same,normalized growth,"locus YJL168C, strain set2, stronger effect = lower value",0.985 (inactive)
same,normalized growth,"locus YJL187C, strain SWE1 (second series), stronger effect = lower value",0.888 (inactive)
same,normalized growth,"locus YJL187C, strain SWE1, stronger effect = lower value",0.989 (inactive)
